The target in test [1] is D(1A) dopamine receptor (Homo sapiens) (UniProt P21728). Description: HTS Assay for Allosteric Agonists of the Human D1 Dopamine Receptor: Primary Screen for Agonists (AID 488981). Also: potency is read from the fitted curve at half-maximal effect. As to activation: 0% is about no effect. The method, boiled down:
(§1)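 Tetracycline-induced HEK293 Trex D1 cells with forced coupling to calcium, loaded with no-wash calcium dye; kinetic fluorescence read 180 s after compound addition for agonism, then a further 180 s after an EC20 dopamine challenge for potentiation.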

Test [2] has the same target. Nature of the test: HTS Assay for Allosteric Agonists of the Human D1 Dopamine Receptor: Primary Screen for Potentiators (AID 488982). Also: 0% is about no effect. Summed up:
as §1

For test [3] the target is unchanged. Nature of the test: HTS Assay for Allosteric Agonists of the Human D1 Dopamine Receptor: Primary Screen for Antagonists (AID 488983).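 Also: calcium flux response to an EC80 dopamine challenge measured with no-wash dye; % is scaled to controls: 0 for no effect and ±100 for the full control effect; nearly all actives have a fitted effect of over 65% in size.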 Summed up: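 Calcium flux readout, no-wash dye, inducible HEK293 T-REx D1 line (force-coupled). Compound added after 10 s baseline, 180 s kinetic read; then dopamine at EC80, further 180 s read.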
The nature of test [4]: Validation screen for small molecules that induce genotoxicity in human embryonic kidney (HEK293T) cells expressing luciferase-tagged ELG1 (AID 493106). Also: 0% is about no effect. The method, boiled down: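 qHTS format; 2,000 HEK293T ELG1-luc cells/well; 23 nL compound via pin tool; 16 hr, 37 °C/5% CO2; ONE-Glo, 30 min RT; luminescence read.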
Test [5] addresses ATPase family AAA domain-containing protein 5 (Homo sapiens) (UniProt Q96QE3). Nature of the test: Validation screen for small molecules that inhibit ELG1-dependent DNA repair in human embryonic kidney (HEK293T) cells expressing luciferase-tagged ELG1 (AID 493107). Also: nearly all actives have a fitted effect of over 70% in size. Also: potency is read from the fitted curve at half-maximal effect. Summed up: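 ELG1-luciferase HEK293T reporter; 5-fluorouridine + compound/DMSO, 16 hr, 37 °C, 5% CO2; ONE-Glo 30 min RT; luminescence read, qHTS format.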

The target of test [6] is Thyrotropin-releasing hormone receptor (Homo sapiens) (UniProt P34981). Description: qHTS for Small Molecule Agonists and Allosteric Enhancers of Human TRH Receptor: Validation Screen for Agonists (AID 493127;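 active = calcium activation more than 3 SD above the typical response in the agonist read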;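 also: intracellular calcium rise by fluo-8 fluorescence before TRH EC20 addition; 0% is about no effect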). Conditions: TRH receptor agonist cell assay; at 2 µM; stronger effect = higher value. Summed up: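 Read-out: intracellular calcium release measured kinetically by FDSS (fluo-8, ex 480/em 530 nm), 1 reading/s after a 10-cycle baseline. TRHR cells, 2000/well, cultured 18 h at 33.5C, dye-loaded at room temp. Compound-evoked positive calcium signal flags agonists.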
On the technique in general: Quantitative high-throughput screening tests each substance at several concentrations.

A short description of test [7]: Nrf2 qHTS screen for inhibitors: Validation (AID 493153; active = well fitted inhibition curve with a large enough effect in the main read-out, with a control signal flat, not every such curve was filed as active; also: potency is read from the fitted curve at half-maximal effect). Conditions: Potency: luciferase luminescence; viability change: measured here: cytotoxicity max response. Summed up:
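Concentration-response test in A549 ARE_Fluc reporter cells (5% FBS OPTI-MEM), compound exposure 18-24 h at 37°C, 5% CO2. Cell viability measured first by CellTiter-Fluor fluorescence; ARE-driven luciferase luminescence then measured as Nrf2 activity.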

The nature of test [8]: qHTS for Inhibitors of Cell Surface uPA Generation: Validation Assay (AID 493164).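 Also: RAW 264.7 macrophage cells exposed to compound for 18 h; 0% is about no effect.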 The method, boiled down:
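Compounds are titrated over seven points (2.45 nM–38.3 uM final) onto pre-plated RAW 264.7 cells and incubated for 18 h. Retained intracellular ATP, measured with ATP-Lite, indicates blocked lethal factor entry.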

In test [9] the target is Galactokinase (Homo sapiens) (UniProt P51570). Nature of the test: qHTS Validation Assay for Inhibitors of Human Galactokinase (GALK) (AID 493189). Also: 0% is about no effect. Summed up: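 Luminescence from leftover ATP (Kinase-Glo Plus, 10 min) served as read-out after a 1 h room-temperature reaction of 5 nM GALK, 100 uM galactose and 35 uM ATP at pH8.0.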
The target of test [10] is ATP-dependent 6-phosphofructokinase (Trypanosoma brucei brucei) (UniProt O15648). Description: qHTS Assay to Find Inhibitors of T. brucei phosphofructokinase: hit validation (AID 492961).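 Also: luminescence reports ADP formed as PFK phosphorylates fructose-6-phosphate with ATP; series mostly up to about 51 µM; % is scaled to controls: 0 for no effect and ±100 for the full control effect.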 The method, boiled down:
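Inhibition of parasite PFK is measured as reduced ADP formation, quantified via luciferase after ATP depletion. Assay used 0.1 mM ATP, 0.5 mM F6P, 1.25 nM enzyme, 45 min incubation.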

Results filed as inconclusive are left out. Activity calls are given as the source filed them. Unless noted, calls follow the shape of the dose curve; as a rule, active = well fitted curve in the direction sought with a large enough effect; inconclusive = small, poorly fitted or top-dose-only effect, or another doubt; inactive = no such curve, though single readings can be large; an effect the other way counts as inactive or inconclusive.

Galactokinase (Homo sapiens), sequence (P51570 whole entry, looked up): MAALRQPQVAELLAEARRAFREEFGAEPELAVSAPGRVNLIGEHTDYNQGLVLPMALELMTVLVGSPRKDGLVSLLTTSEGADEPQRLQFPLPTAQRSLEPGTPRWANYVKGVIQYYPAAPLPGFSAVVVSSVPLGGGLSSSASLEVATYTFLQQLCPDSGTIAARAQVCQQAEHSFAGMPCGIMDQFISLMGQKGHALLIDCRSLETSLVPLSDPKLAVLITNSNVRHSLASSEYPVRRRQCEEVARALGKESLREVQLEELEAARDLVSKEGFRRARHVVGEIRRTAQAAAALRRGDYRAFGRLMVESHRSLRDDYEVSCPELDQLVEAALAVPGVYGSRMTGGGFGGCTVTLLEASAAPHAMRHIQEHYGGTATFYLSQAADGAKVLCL
D(1A) dopamine receptor (Homo sapiens), sequence (P21728 whole entry, looked up): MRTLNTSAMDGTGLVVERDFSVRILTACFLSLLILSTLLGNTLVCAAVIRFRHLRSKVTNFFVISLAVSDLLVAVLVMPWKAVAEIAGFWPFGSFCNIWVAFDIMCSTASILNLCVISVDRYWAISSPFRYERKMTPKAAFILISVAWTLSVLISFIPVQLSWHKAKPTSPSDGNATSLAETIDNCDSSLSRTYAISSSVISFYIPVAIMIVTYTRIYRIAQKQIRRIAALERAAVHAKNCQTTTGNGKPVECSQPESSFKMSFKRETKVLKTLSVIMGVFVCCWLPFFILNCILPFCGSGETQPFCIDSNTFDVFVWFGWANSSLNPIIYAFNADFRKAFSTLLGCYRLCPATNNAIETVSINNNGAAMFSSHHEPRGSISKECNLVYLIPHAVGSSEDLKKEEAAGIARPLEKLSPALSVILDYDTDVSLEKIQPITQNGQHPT
ATPase family AAA domain-containing protein 5 (Homo sapiens), sequence (Q96QE3 whole entry, looked up, the tested form may be a part): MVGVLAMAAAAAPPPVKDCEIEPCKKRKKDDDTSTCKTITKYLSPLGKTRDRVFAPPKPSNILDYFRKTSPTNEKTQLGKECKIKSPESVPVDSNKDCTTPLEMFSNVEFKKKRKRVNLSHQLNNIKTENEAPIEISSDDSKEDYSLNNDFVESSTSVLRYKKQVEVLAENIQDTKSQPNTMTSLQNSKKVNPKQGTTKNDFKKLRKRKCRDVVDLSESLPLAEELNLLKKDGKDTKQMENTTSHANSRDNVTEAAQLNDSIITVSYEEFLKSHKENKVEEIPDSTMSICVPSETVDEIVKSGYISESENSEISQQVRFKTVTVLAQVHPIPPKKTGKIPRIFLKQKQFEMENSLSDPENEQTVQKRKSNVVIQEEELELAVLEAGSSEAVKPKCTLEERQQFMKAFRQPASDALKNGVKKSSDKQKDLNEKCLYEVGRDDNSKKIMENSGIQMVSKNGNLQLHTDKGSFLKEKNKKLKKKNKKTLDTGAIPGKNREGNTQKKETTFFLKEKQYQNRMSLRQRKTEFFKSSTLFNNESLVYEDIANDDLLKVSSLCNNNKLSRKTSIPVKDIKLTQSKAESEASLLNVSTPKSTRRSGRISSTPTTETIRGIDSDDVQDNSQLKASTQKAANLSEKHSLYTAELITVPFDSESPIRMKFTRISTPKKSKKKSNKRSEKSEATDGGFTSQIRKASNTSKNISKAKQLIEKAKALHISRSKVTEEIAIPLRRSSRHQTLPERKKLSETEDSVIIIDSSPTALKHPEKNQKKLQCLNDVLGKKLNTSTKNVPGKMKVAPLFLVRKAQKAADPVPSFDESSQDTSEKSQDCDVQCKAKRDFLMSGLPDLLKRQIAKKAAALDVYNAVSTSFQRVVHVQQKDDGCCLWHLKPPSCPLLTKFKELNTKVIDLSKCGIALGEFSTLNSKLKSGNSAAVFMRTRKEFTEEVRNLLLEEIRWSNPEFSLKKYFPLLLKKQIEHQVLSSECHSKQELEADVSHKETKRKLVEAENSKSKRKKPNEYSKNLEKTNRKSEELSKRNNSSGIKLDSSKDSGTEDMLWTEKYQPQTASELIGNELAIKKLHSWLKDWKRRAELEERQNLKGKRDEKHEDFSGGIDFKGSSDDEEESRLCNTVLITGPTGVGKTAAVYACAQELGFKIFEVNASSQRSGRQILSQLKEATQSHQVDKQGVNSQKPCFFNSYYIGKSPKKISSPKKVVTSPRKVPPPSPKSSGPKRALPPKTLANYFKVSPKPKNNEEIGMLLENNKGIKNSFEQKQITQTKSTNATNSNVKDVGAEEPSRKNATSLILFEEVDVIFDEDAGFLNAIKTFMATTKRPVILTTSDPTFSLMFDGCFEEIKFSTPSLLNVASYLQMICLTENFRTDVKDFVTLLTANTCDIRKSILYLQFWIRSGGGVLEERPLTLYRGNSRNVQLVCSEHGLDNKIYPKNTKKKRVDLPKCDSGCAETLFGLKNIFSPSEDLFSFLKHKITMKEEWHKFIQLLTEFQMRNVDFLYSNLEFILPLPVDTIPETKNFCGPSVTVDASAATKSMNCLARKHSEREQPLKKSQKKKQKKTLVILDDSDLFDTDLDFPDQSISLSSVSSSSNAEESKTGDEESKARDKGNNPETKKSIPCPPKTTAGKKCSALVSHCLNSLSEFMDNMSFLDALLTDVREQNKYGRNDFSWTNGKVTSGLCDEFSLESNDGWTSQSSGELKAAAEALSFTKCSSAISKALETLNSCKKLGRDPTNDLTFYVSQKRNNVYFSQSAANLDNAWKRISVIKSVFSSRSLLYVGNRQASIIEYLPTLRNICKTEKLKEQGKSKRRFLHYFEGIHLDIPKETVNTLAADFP
ATP-dependent 6-phosphofructokinase (Trypanosoma brucei brucei), sequence (O15648 whole entry, looked up): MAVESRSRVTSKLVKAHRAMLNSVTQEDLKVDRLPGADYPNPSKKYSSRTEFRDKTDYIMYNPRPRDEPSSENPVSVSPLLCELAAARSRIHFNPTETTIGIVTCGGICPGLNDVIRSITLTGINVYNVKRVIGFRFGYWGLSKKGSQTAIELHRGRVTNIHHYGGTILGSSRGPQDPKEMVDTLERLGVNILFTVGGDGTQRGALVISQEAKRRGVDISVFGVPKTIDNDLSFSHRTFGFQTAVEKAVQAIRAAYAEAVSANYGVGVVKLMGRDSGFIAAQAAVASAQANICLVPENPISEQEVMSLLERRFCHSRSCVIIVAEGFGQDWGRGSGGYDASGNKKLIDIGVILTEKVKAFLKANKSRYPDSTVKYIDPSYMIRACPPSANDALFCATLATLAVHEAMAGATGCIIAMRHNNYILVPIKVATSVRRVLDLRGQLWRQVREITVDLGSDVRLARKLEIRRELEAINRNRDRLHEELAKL
Thyrotropin-releasing hormone receptor (Homo sapiens), sequence (P34981 whole entry, looked up): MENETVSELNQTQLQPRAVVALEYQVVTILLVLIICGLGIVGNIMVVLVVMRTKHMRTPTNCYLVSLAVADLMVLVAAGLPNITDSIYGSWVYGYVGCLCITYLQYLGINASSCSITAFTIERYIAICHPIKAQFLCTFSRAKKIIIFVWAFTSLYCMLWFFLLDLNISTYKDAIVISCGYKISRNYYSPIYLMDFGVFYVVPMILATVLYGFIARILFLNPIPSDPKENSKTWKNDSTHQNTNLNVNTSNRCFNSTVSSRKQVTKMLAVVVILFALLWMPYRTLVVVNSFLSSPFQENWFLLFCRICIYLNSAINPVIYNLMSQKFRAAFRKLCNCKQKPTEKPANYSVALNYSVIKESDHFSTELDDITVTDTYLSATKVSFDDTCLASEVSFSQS

Regarding `Cc1ccc(S(=O)(=O)NC(=O)NN2CCCCCC2)cc1`, the Potency result in test [1], in [2], in [3], in [4], in [5] and in test [7] was “inactive” throughout. In test [6], the activation was 0.188% (inactive). Also, the viability change in test [7] was -3.67%. For the same molecule, the result in test [8] and in test [9] was inactive.
Take `C=CCc1ccccc1OCC(O)CNC(C)C` (centres undefined): the Potency result in [1], in test [2], in test [3], in test [4], in test [5] and in test [7] was “inactive” in each case. In addition, the activation in test [6] was 0.312% (inactive). Also, the viability change in test [7] was -7.73%. The molecule was classed as inactive in test [8] and in [9].
Consider `CN(C)CCOC(=O)COc1ccc(Cl)cc1`, for which the Potency entry in test [1], in [2], in test [3], in test [4], in [5] and in test [7] was “inactive” each time. Besides, the molecule was classed as inactive in test [10], in test [8] and in test [9]. Moreover, the activation in test [6] is 0.188% (inactive). The viability change in [7] amounted to 9.38%.
Regarding `CCOC(=O)C1=C(C)NC(C)=C(C(=O)OC)C1c1cccc(Cl)c1Cl` (centres undefined), the Potency entry in test [1], in test [2], in test [3], in test [4] and in [7] was “inactive” in each case. Besides, the outcome in test [10], in [8] and in test [9] was inactive. In test [7], the viability change is -3.98%.
Turning to `Cc1cccc(C)c1NC(=O)C(C)N` (centres undefined), the Potency result in [1], in [2], in test [3], in test [4], in [5] and in test [7] was “inactive” each time. Moreover, the viability change in test [7] was found to be 3.48%. Moreover, the call in [8] was inactive.
As for `NCCCNCCSP(=O)(O)O`, the Potency entry in test [1], in test [2], in test [3], in [4] and in test [5] was “inactive” each time. Moreover, the molecule was classed as inactive in test [10], in [8] and in test [9]. For the same molecule, the activation in [6] is 0.812% (inactive).
Consider `Cc1cc(C)c(/C=C2\C(=O)Nc3ccccc32)[nH]1`, for which the Potency in test [1] was 15.8 µM (active). The Potency entry in [2], in test [3] and in test [4] was “inactive” throughout. The molecule was classed as inactive in test [10], in test [8] and in test [9]. The activation in test [6] was 0.562% (inactive).
With `C[N+](C)(C)CCCCCCCCCC[N+](C)(C)C`, the Potency entry in [1], in [2], in [3], in test [4] and in [5] was “inactive” in each case. Moreover, the result in [10], in test [8] and in test [9] was inactive.
For `CC(C)(Oc1ccc(CCNC(=O)c2ccc(Cl)cc2)cc1)C(=O)O`, the Potency result in [1], in test [2], in [3], in [4], in [5] and in test [7] was “inactive” in each case. Moreover, the outcome in test [10] and in [8] was inactive. In addition, in test [7], the viability change was 5.14%.
Take `COc1ccc(CCN(C)CCCC(C#N)(c2cc(OC)c(OC)c(OC)c2)C(C)C)cc1OC` (centres undefined): the Potency result in [1], in test [2], in test [3], in test [4], in test [5] and in test [7] was “inactive” in each case. Besides, the activation in test [6] is 3% (inactive). The viability change in [7] was -13.6%. Moreover, the result in [8] and in test [9] was inactive.
In the case of `CC[N+](C)(C)c1cccc(O)c1`, the Potency entry in [1], in [2], in [3], in test [4], in test [5] and in test [7] was “inactive” in each case. The molecule was called inactive in test [10], in test [8] and in test [9]. The viability change in [7] was determined as 0.744%.
On to `NC(=O)c1ncn([C@@H]2O[C@H](CO)[C@@H](O)[C@H]2O)c1O`, for which the Potency entry in [1], in test [2], in [3], in test [4], in [5] and in test [7] was “inactive” each time. Moreover, the result in test [10], in test [8] and in [9] was inactive. Also, in test [7], the viability change amounted to 2.79%.
`CCN(CC)CCNC(=O)c1ccc(NC(C)=O)cc1`: the Potency entry in [1], in [2], in test [4] and in test [5] was “inactive” throughout. The molecule was classed as inactive in [10], in [8] and in [9].
Turning to `Cc1nc2c([nH]1)c(=O)n(C)c(=O)n2Cc1ccco1`, the Potency result in [1], in test [2], in test [3], in [4] and in test [7] was “inactive” each time. Also, in test [7], the viability change was -1.43%. The outcome in test [8] and in test [9] was inactive.
For the molecule `C[C@]12C=CC(=O)C=C1CC[C@H]1[C@@H]3C[C@@H](O)[C@](O)(C(=O)CO)[C@@]3(C)C[C@H](O)[C@@]12F`, the Potency entry in test [1], in test [2], in [3], in test [4] and in test [5] was “inactive” in each case. Also, in test [7], the Potency is 0.082 µM (active). Further, in test [7], the viability change is -4.26%. For the same molecule, the molecule was classed as inactive in test [8] and in test [9].
Regarding `NC(=O)c1cn(Cc2c(F)cccc2F)nn1`, the Potency entry in [1], in test [2], in test [4], in [5] and in test [7] was “inactive” in each case. Besides, the outcome in test [10] and in test [8] was inactive. The viability change in [7] is -8.96%.
`CCCOc1ccccc1-c1nc2n[nH]nc2c(=O)[nH]1`: the Potency entry in test [1], in test [2], in [4] and in test [5] was “inactive” throughout. For the same molecule, the result in test [10], in [8] and in [9] was inactive. In addition, the activation in test [6] is -3.25% (inactive).
Take `CC(=O)[C@@]1(O)CC[C@H]2[C@@H]3CCC4=CC(=O)CC[C@]4(C)[C@H]3CC[C@@]21C`: the Potency entry in test [1], in test [2], in [4] and in test [5] was “inactive” throughout. Besides, the result in test [10] and in [8] was inactive.
Turning to `CCCCNc1ccc(C(=O)OCCN(C)C)cc1`, the Potency entry in [1], in [2], in test [4], in test [5] and in [7] was “inactive” in each case. Besides, the molecule was called inactive in test [10], in test [8] and in [9]. Further, the viability change in test [7] is 2.59%.
`C[N+](C)(C)CCOC(=O)CCC(=O)OCC[N+](C)(C)C`: the Potency entry in test [1], in test [2], in [4], in test [5] and in [7] was “inactive” throughout. Also, the molecule was classed as inactive in test [10], in test [8] and in test [9]. Also, the viability change in [7] was found to be 0.0745%.
On to `Fc1ccc(C(c2ccc(F)cc2)N2CCN(C/C=C/c3ccccc3)CC2)cc1`, for which the Potency result in test [1], in test [2], in [3], in test [4] and in test [7] was “inactive” each time. In test [5], the Potency was 23.1 µM (active). Also, the viability change in test [7] is -8.46%. Also, the result in test [8] and in test [9] was inactive.
Consider `CCOC(=O)c1cnc2c(cnn2CC)c1NN=C(C)C`, for which the Potency entry in [1], in test [2], in test [4], in test [5] and in test [7] was “inactive” each time. For the same molecule, the molecule was classed as inactive in [10], in [8] and in test [9]. Besides, the activation in test [6] is -4.75% (inactive). Moreover, in test [7], the viability change was -1.57%.
Consider `CCN(Cc1ccncc1)C(=O)C(CO)c1ccccc1` (centres undefined), for which the Potency entry in test [1], in test [2], in [3], in test [4], in [5] and in [7] was “inactive” each time. For the same molecule, the viability change in test [7] was -1.19%. Besides, the outcome in test [8] and in [9] was inactive.

Values taken from PubChem BioAssay (NCATS).
